# Source: PubChem BioAssay (Tox21)
# Values joined by “and” are separate entries in the source; they are usually repeats but may differ in a detail not shown here. Identical values can stand only once. Results filed as inconclusive are left out. Entries that show only a call come without a potency. Active and inactive are the calls of the source. Calls come from the whole dose curve; as a rule, active = well fitted inhibition curve with a large enough effect in the repeat runs; inconclusive = weak or mixed curves; inactive = no such curve, though single readings can be large or run the other way.
# Target: Cytochrome P450 2C9 (Homo sapiens) (UniProt P11712)
# Assay: Cytochrome P450 Family 2 Subfamily C Member 9 (CYP2C9) small molecule antagonists: luciferase reporter qHTS assay (AID 1671198); note: nearly all actives have a fitted effect of over 50% in size
# Details: P450-Glo CYP2C9 enzyme assay, luciferin luminescence; series mostly up to 115 µM
# Text: U.S. Tox21 Program National Center for Advancing Translational Sciences [NCATS] U.S. Environmental Protection Agency [EPA] National Institutes of Environmental Health Sciences [NIEHS] National Toxicology Program [NTP] U.S. Food and Drug Administration [FDA] Tox21 Assay Overview: Cytochrome P450 (CYP) enzymes are membrane-bound hemeproteins that play a key role in metabolism of drugs and xenobiotics. Evaluation of the effect of chemicals on CYP isozymes is useful to minimize the adverse drug reactions and toxicities in drug development process. Tox21 chemicals were tested for their effect on CYP enzyme activities by using P450-Glo (TM) screening systems (Promega Corporation, Madison, WI). These systems provide a luminescent method containing proluciferin substrates and are converted to luciferin products by CYP isozymes. The luciferin products formed are detected with a luciferin detection reagent, and the amount of light produced is proportional to CYP activity. P450-Glo (TM) CYP2C9 screening system (Catalog. No. V9790) was used to detect the compounds that interfere in CYP2C9 activity.
# Tox21 Assay Protocol Summary: Two ul of enzyme-substrate mix was dispensed into medium binding white/solid 1536-well plates (Greiner Bio-One North America Inc., Monroe, NC) using a BioRaptr Flying Reagent Dispenser (FRD, Beckman Coulter, Brea, CA). […] The assay plates were incubated at room temperature for 10 min. Then 2 ul of NADPH regeneration solution was added to each well of the assay plates using an FRD and incubated at 37C for 1 h. The reaction was stopped by adding 4 ul of detection reagent using an FRD and after 20 min incubation at room temperature the luminescence signal was measured using a ViewLux plate reader (Perkin Elmer, Shelton, CT). Data were expressed as relative luminescence units.
# Potency is the fitted concentration of half-maximal effect.
# Chain of Cytochrome P450 2C9 (Homo sapiens) (P11712 whole entry, looked up): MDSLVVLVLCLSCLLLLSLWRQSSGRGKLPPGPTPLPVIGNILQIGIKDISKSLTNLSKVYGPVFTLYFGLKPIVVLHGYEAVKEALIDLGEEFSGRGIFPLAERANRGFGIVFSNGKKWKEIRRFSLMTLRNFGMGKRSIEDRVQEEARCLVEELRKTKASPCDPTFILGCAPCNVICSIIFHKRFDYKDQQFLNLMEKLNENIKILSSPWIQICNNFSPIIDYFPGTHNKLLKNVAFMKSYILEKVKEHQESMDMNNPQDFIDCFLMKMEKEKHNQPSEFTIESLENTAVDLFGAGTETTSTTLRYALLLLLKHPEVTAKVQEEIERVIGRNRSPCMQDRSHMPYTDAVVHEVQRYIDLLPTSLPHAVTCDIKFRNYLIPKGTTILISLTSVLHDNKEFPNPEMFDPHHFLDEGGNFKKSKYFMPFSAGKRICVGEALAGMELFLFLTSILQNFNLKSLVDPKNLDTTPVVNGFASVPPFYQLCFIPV
row,Compound,Potency
1,CC1(C)C(=O)N(CO)C(=O)N1CO,inactive
2,O=C1OC(OC(=O)c2cccnc2Nc2cccc(C(F)(F)F)c2)c2ccccc21 (stereo not given),6.17 µM (active)
3,CC1(C)COCN1,inactive
4,CCCCCCCCCCCCOC(=O)c1cc(O)c(O)c(O)c1,9.99 µM (active) and 28.3 µM (active)
5,CS(C)(=O)=O,inactive
6,CC(C)OC(=O)c1cc(C(=O)OC(C)C)cc([N+](=O)[O-])c1,0.84 µM (active)
7,CCCCN(C)C,inactive
8,CCCCC(CC)COC(=O)c1ccc(O)cc1 (stereo not given),31.6 µM (active) and 35.6 µM (active)
9,C[Si](C)O[Si](C)C,inactive
10,CCOC(=O)C1=C(C)NC(C)=C(C(=O)OCC)C1c1ccccc1/C=C/C(=O)OC(C)(C)C,1.1 µM (active)
11,c1cc[nH]c1,inactive
12,CCCCCCCOC(=O)c1ccccc1C(=O)OCCCCCCC,17.8 µM (active)
13,COc1ccccc1C=O,inactive
14,Clc1ccc(C(Cn2ccnc2)OCc2ccsc2Cl)c(Cl)c1 (stereo not given),0.309 µM (active)
15,CNC(=S)NN,39.9 µM (active)
16,CCCCCCS,inactive
17,CCOB(OCC)OCC,inactive
18,CCc1cccc(CC)c1NC(=O)C(=O)O,inactive
19,C=C(C)CCCC,inactive
20,CC(=O)C=O,inactive

row,Compound,Potency
1,CCCC(CC)CCCCCCCN (stereo not given),25.8 µM (active)
2,Cn1cnc2ncnc(N)c21,inactive
3,Clc1cc(Cl)c(-c2c(Cl)c(Cl)cc(Cl)c2Cl)cc1Cl,inactive
4,COc1cccc(OC)c1O,35.6 µM (active)
5,O[C@@H](c1cc(C(F)(F)F)nc2c(C(F)(F)F)cccc12)[C@H]1CCCCN1,inactive
6,NCCCCCCNCCCCCCN,inactive
7,CCCCCCC(C)Nc1ccc(Nc2ccccc2)cc1 (stereo not given),7.1 µM (active)
8,CC(=O)O[C@@H]1C[C@@H]2CC[C@@]1(C)C2(C)C,inactive
9,CO[C@H]1C=CO[C@@]2(C)Oc3c(C)c(O)c4c(O)c(cc(O)c4c3C2=O)NC(=O)/C(C)=C\C=C/[C@H](C)[C@H](O)[C@@H](C)[C@@H](O)[C@@H](C)[C@H](OC(C)=O)[C@@H]1C,10.1 µM (active)
10,CC(=O)c1ccccc1N,inactive
11,CCc1ccc(C)nc1,inactive
12,Cc1cncc(C)c1,inactive
13,Oc1ccc(-c2ccccc2)c(Cl)c1,35.6 µM (active)
14,C=C[C@](C)(O)CC[C@@H]1[C@@]2(C)CCCC(C)(C)[C@@H]2CC[C@@]1(C)O,3.17 µM (active)
15,O=S(=O)(O)CCCN1CCOCC1,inactive
16,O=C(c1ccccc1)c1cc(Cl)ccc1O,33.8 µM (active)
17,CC(=O)OC1CCCCC1,inactive
18,CCCCCCCCCCCCCCNCCO,inactive
19,CC(C)(c1cc(Br)c(O)c(Br)c1)c1cc(Br)c(O)c(Br)c1,31.6 µM (active) and 35.5 µM (active) and 30 µM (active)
20,O=C1NCCN1CCN1CCC(c2cn(-c3ccc(F)cc3)c3ccc(Cl)cc23)CC1,inactive
